Experimental data reported in PubChem BioAssay (NCI).
This is part of a sample that, as a whole, favours compounds with a hit. Of some 79,000 tested, about 15% had one in any assay. A number with no mark means an inactive call. The source made the active and inactive calls. Rule as the data show it: active = growth inhibition above about 70%; inactive = the rest.

Assay: NCI Yeast Anticancer Drug Screen. Data for the rad50 strain (AID 155);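 also: 0% = growth of vehicle-only cultures of the same strain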
Settings: S. cerevisiae rad50 strain growth inhibition; at 50.0 µM (retest, dose inferred, filed as 5.0); stronger effect = higher value
How it was run: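 Growth of the mutant yeast was measured after compound exposure and referenced to vehicle-treated cultures.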

Structure (SMILES) | growth inhibition
O=C1C(N=Nc2ccccc2)=C(O)C2C3C=CC(C3)C12 (stereo not drawn) | 98% (active)
CC1CCCC(C(O)(C(=O)O)C2CCCC(C)C2)C1 (stereo not drawn) | 72% (active)
Cc1c(Cl)ccc2c1NC(=O)C2(O)CC(=O)c1ccc(Cl)cc1 (stereo not drawn) | 98% (active)
Cc1cc2c(=O)[nH]c(N)nc2nc1C | 11%
C=C1C(=O)O[C@@H]2C[C@@]3(C)CCC[C@H](C)C3=C[C@H]12 | 91% (active)
CCC(=NCCCCCCN=C(CC)c1cc(C)cc([N+](=O)[O-])c1O)c1cc(C)cc([N+](=O)[O-])c1O.[Fe] | 46%
CCCCN(CCCC)CC(O)c1cc(-c2ccc(Cl)cc2)nc2c(Cl)cccc12 (stereo not drawn) | 6%
COc1ccc2c(c1)CC/C(=C\c1ccc(OCCN(C)C)cc1)C2=O | 19%
CCOC(=O)c1cc2c(nc1NCc1ccc(OC)c(OC)c1)/C(=C/c1ccccc1)CCCC2 | 94% (active)
CSCS(=O)C[C@H](CO)NC(=O)/C=C/c1c(C)[nH]c(=O)[nH]c1=O (stereo partly drawn) | 98% (active)
CCOC(=O)c1c(N)sc2c1CCCCC2 | -118%
Cc1cc(N)c(C)c2c1[nH]c1ccc(Br)cc12 | 96% (active)
N=C(N)Sc1ccc([N+](=O)[O-])cc1Cl | 94% (active)
COc1c(OC)c(C2(O)C(=O)N(C)c3ccccc32)c(OC)c(OC)c1C1(O)C(=O)N(C)c2ccccc21 (stereo not drawn) | 2%
Fc1cccc(NC(=S)SCc2ccc(Cl)cc2)c1 | 98% (active)
Cc1ccc(/C=N/NS(=O)(=O)c2ccccc2)c(C)c1 | 25%
CCCCCCCCCCCCNC(=O)C[n+]1cccc(C(=O)N(C)C)c1 | 33%
CN(C)C(=S)/N=c1\ss/c(=N\S(=O)(=O)c2ccccc2)n1-c1ccccc1 | 0%
O=C(NCCCl)Nc1c2ccccc2nc2ccccc12 | 65%
COc1ccccc1NC(=O)/C(=C/c1ccccc1)C(C)=O | 12%

Structure (SMILES) | growth inhibition
Oc1[nH]c2ccccc2c1N=NC(=S)NCc1ccccn1 | 99% (active)
c1cc2c(cc1CCCCCCCCCCc1ccc3c(c1)CCC3)CCC2 | -5%
C=Cc1ccccc1C1(O)C=CC(OC)(OC)C=C1 | 25%
CN(C)CC1CCc2c(ccc3ccccc23)C1=O (stereo not drawn) | 68%
CCCCC(C)(C)OC(=O)Nc1ccc(Br)cc1 | 95% (active)
O=C(Nc1ccc(F)c(Cl)c1)Oc1ccc(Br)cc1Br | 52%
CCO/C=C1\N=C(C(O)(c2ccc(Cl)cc2)c2ccc(Cl)cc2)OC1=O | 3%
O=C1c2ccccc2C(O)(c2ccccc2)c2c(Cl)cccc21 (stereo not drawn) | 27%
Nc1ccccc1-c1nc2c(ccc3ccccc32)[nH]1 | 10%
CCCCCCCCCCCCCCNCCN | 29%
CC(C)CCCC(C)C1CCC2C3CC=C4OC(=O)CCC4(C)C3CCC12C (stereo not drawn) | 88% (active)
CC(Br)C(=O)c1ccc2cc(Cl)c3ccccc3c2c1 (stereo not drawn) | 99% (active)
N#CSc1ccc2nc(NCO)sc2c1 | 97% (active)
c1ccc2c3[nH]c(c2c1)=Nc1ccc(cc1)-c1nc2ccc(cc2o1)N=c1[nH]c(c2ccccc12)=Nc1ccc2nc(oc2c1)-c1ccc(cc1)N=3 | 94% (active)
CCOc1ccc2nc(NC(=O)c3c/c(=N\NC(=O)C[N+](C)(C)C)c4ccc(O)cc4o3)sc2c1 | 64%
C[C@@H]1CC=C[C@@H](NC(=O)OCc2ccccc2)[C@H]1C=O | 30%
O=C(/C=C/c1cccc([N+](=O)[O-])c1)CCl | 98% (active)
CCC[CH2][Sn]([CH2]CCC)([O]C(=O)c1cccc(F)c1F)[O]C(=O)c1cccc(F)c1F | 73% (active)
O=C(O)CCC(=O)NNc1ccccc1 | 68%

Same assay, conditions: S. cerevisiae rad50 strain growth inhibition; at 50.0 µM; stronger effect = higher value

Structure (SMILES) | growth inhibition
O=C1C(N=Nc2ccccc2)=C(O)C2C3C=CC(C3)C12 (stereo not drawn) | 98.8% (active)
CC1CCCC(C(O)(C(=O)O)C2CCCC(C)C2)C1 (stereo not drawn) | 66.3%
Cc1c(Cl)ccc2c1NC(=O)C2(O)CC(=O)c1ccc(Cl)cc1 (stereo not drawn) | 99.2% (active)
Cc1cc2c(=O)[nH]c(N)nc2nc1C | -9.45%
C=C1C(=O)O[C@@H]2C[C@@]3(C)CCC[C@H](C)C3=C[C@H]12 | 50.5%
CCC(=NCCCCCCN=C(CC)c1cc(C)cc([N+](=O)[O-])c1O)c1cc(C)cc([N+](=O)[O-])c1O.[Fe] | 80.9% (active)
CCCCN(CCCC)CC(O)c1cc(-c2ccc(Cl)cc2)nc2c(Cl)cccc12 (stereo not drawn) | 99% (active)
COc1ccc2c(c1)CC/C(=C\c1ccc(OCCN(C)C)cc1)C2=O | 40.2%
CCOC(=O)c1cc2c(nc1NCc1ccc(OC)c(OC)c1)/C(=C/c1ccccc1)CCCC2 | 90.2% (active)
CSCS(=O)C[C@H](CO)NC(=O)/C=C/c1c(C)[nH]c(=O)[nH]c1=O (stereo partly drawn) | 84.5% (active)
CCOC(=O)c1c(N)sc2c1CCCCC2 | 47%
Cc1cc(N)c(C)c2c1[nH]c1ccc(Br)cc12 | 54.1%
N=C(N)Sc1ccc([N+](=O)[O-])cc1Cl | 85.2% (active)
COc1c(OC)c(C2(O)C(=O)N(C)c3ccccc32)c(OC)c(OC)c1C1(O)C(=O)N(C)c2ccccc21 (stereo not drawn) | 7.2%
Fc1cccc(NC(=S)SCc2ccc(Cl)cc2)c1 | 99.4% (active)
Cc1ccc(/C=N/NS(=O)(=O)c2ccccc2)c(C)c1 | 30.6%
CCCCCCCCCCCCNC(=O)C[n+]1cccc(C(=O)N(C)C)c1 | 68.3%
CN(C)C(=S)/N=c1\ss/c(=N\S(=O)(=O)c2ccccc2)n1-c1ccccc1 | 37.6%
O=C(NCCCl)Nc1c2ccccc2nc2ccccc12 | 72% (active)
COc1ccccc1NC(=O)/C(=C/c1ccccc1)C(C)=O | 48.6%

Structure (SMILES) | growth inhibition
Oc1[nH]c2ccccc2c1N=NC(=S)NCc1ccccn1 | 77.4% (active)
c1cc2c(cc1CCCCCCCCCCc1ccc3c(c1)CCC3)CCC2 | 2.75%
C=Cc1ccccc1C1(O)C=CC(OC)(OC)C=C1 | 44%
CN(C)CC1CCc2c(ccc3ccccc23)C1=O (stereo not drawn) | 69%
CCCCC(C)(C)OC(=O)Nc1ccc(Br)cc1 | 96.3% (active)
O=C(Nc1ccc(F)c(Cl)c1)Oc1ccc(Br)cc1Br | 38.1%
CCO/C=C1\N=C(C(O)(c2ccc(Cl)cc2)c2ccc(Cl)cc2)OC1=O | 48.7%
O=C1c2ccccc2C(O)(c2ccccc2)c2c(Cl)cccc21 (stereo not drawn) | 82.6% (active)
Nc1ccccc1-c1nc2c(ccc3ccccc32)[nH]1 | 79.7% (active)
CCCCCCCCCCCCCCNCCN | 88.1% (active)
CC(C)CCCC(C)C1CCC2C3CC=C4OC(=O)CCC4(C)C3CCC12C (stereo not drawn) | 83.4% (active)
CC(Br)C(=O)c1ccc2cc(Cl)c3ccccc3c2c1 (stereo not drawn) | -10.3%
N#CSc1ccc2nc(NCO)sc2c1 | 98.9% (active)
c1ccc2c3[nH]c(c2c1)=Nc1ccc(cc1)-c1nc2ccc(cc2o1)N=c1[nH]c(c2ccccc12)=Nc1ccc2nc(oc2c1)-c1ccc(cc1)N=3 | 78.2% (active)
CCOc1ccc2nc(NC(=O)c3c/c(=N\NC(=O)C[N+](C)(C)C)c4ccc(O)cc4o3)sc2c1 | 99.3% (active)
C[C@@H]1CC=C[C@@H](NC(=O)OCc2ccccc2)[C@H]1C=O | 13.6%
O=C(/C=C/c1cccc([N+](=O)[O-])c1)CCl | 99.3% (active)
CCC[CH2][Sn]([CH2]CCC)([O]C(=O)c1cccc(F)c1F)[O]C(=O)c1cccc(F)c1F | 86.6% (active)
O=C(O)CCC(=O)NNc1ccccc1 | 57.9%
